According to PubChem BioAssay:
Calls of active or inactive are those of the source.

Key:
[1] = system: Plasmodium falciparum Sir2 (PF13_0152, Sir2A); experiment: Plasmodium falciparum Sir2A binding compounds – biochemical, small-molecule microarray, 635 nm fluorescence, primary screen (AID 1098); settings: fluorescence 635 nm, higher = more signal;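 also: score merges spot fluorescence intensity with its signal-to-noise ratio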
[2] = probe aDKK1 binding to arrayed compounds – biochemical, biotinylated probe, 635/667 nm fluorescence, primary screen (AID 1099); settings: small-molecule microarray, higher = more signal;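 also: score merges 667nm spot fluorescence with signal to noise across triplicate slides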
[3] = probe aCHRDL2 binding to arrayed compounds – biochemical, biotinylated probe, 635/667 nm fluorescence, primary screen (AID 1100); settings: small-molecule microarray, higher = more signal
[4] = change in splice reporter luminescence, either direction, cell-based, HEK293, spliceosome inhibition project, primary screen (AID 1101); settings: HEK293 splicing luciferase reporter, 24 h, higher = more signal, called active from +8 up or from −8 down;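 also: HEK293 cells carrying a splicing-competent luciferase reporter gene; test concentration not given here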
[5] = molecular target: Fibroblast growth factor 10 (Homo sapiens) (UniProt O15520); experiment: compounds binding fibroblast growth factor 10 – biochemical, small-molecule microarray, 635 nm fluorescence, primary screen (AID 1102); settings: FGF10 binding, fluorescence 635 nm, higher = more signal
[6] = system: glycogen synthase kinase-3 (GSK3A per assay name; protocol says GSK3B); experiment: compounds binding glycogen synthase kinase-3 – biochemical, small-molecule microarray, 635 nm fluorescence, GSK3A, primary screen (AID 1103); settings: fluorescence 635 nm, higher = more signal; also: the record names both GSK3A and GSK3B
[7] = molecular target: Epidermal growth factor receptor (Homo sapiens) (UniProt P00533); experiment: compounds binding epidermal growth factor receptor – biochemical, small-molecule microarray, 635 nm fluorescence, primary screen (AID 1104); settings: EGFR binding, higher = more signal;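 also: score merges 667 nm emission intensity with spot signal to noise over triplicate slides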
[8] = molecular target: Follistatin-related protein 3 (Homo sapiens) (UniProt O95633); experiment: compounds binding follistatin-related protein 3 – biochemical, small-molecule microarray, 635 nm fluorescence, primary screen (AID 1105); settings: FSTL3 binding, higher = more signal;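 also: score merges emission near 667 nm and signal to noise per printed spot across three slides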
[9] = molecular target: Dickkopf-related protein 1 (Homo sapiens) (UniProt O94907); experiment: small molecules binding DKK1 protein – biochemical, small-molecule microarray, 635 nm fluorescence scan, primary screen (AID 1106); settings: higher = more signal;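 also: score merges emission near 667 nm with signal to noise over three replicate slides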
[10] = system: Inhibin beta A chain (activin A); experiment: small molecules binding activin A – biochemical, small-molecule microarray, 635 nm fluorescence scan, primary screen (AID 1107); settings: INHBA, higher = more signal;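 also: mouse activin A protein probed at 4.33 µg/mL on printed slides; score merges bound-protein fluorescence near 667 nm with spot signal-to-noise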
[11] = system: Human papillomavirus type 1a protein E7 (residues 44-93); experiment: small molecules binding HPV E7 44-93 – biochemical, small-molecule microarray, residues 44-93, 635 nm fluorescence, primary screen (AID 1108); settings: fluorescence 635 nm, higher = more signal;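 also: E7 fragment applied at 1 µg/mL in TBST for 1 h at 4 C; score combines spot fluorescence with its signal to noise ratio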
[12] = hepatitis C replication reporter changes, two-sided – Huh7 cells, luciferase reporter, HCV replication inhibitor project, primary screen (AID 1109); settings: Huh7 HCV replicon luciferase reporter, 48 h; higher = more signal;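 also: huh7 hepatoma cells harbouring a luciferase neomycin HCV replicon reporter; luciferase luminescence as measure of HCV replicon replication; test concentration not given here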
[13] = molecular target: Left-right determination factor 2 (Homo sapiens) (UniProt O00292); experiment: small molecules binding LEFTY2 protein – biochemical, small-molecule microarray, 635 nm fluorescence scan, primary screen (AID 1110); settings: higher = more signal
[14] = molecular target: Calmodulin-1 (Homo sapiens) (UniProt P0DP23); experiment: small molecules binding calmodulin-1 with EGTA – biochemical, small-molecule microarray, Cy5-labelled CALM1, profiling panel (AID 1111); settings: Cy5-CALM1 binding fluorescence, higher = more signal;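 also: labelled calmodulin applied in Tris saline Tween buffer holding calcium plus EGTA and DTT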
[15] = molecular target: Calmodulin-1 (Homo sapiens) (UniProt P0DP23); experiment: small molecules binding Ca-loaded calmodulin-1 – biochemical, small-molecule microarray, Cy5-labelled CALM1, plus calcium, artefact control for SMM control-protein annotation, profiling panel (AID 1112); settings: Cy5-CALM1 binding fluorescence, higher = more signal;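 also: score merges spot fluorescence with signal to noise from triplicate slides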
[16] = probe aWnt5a binding to arrayed compounds – biochemical, biotinylated probe, 635/667 nm fluorescence, primary screen (AID 1113); settings: small-molecule microarray, higher = more signal;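 also: score merges 667 nm fluorescence intensity with signal-to-noise per printed feature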
[17] = probe aShh binding to arrayed compounds – biochemical, biotinylated probe, 635/667 nm fluorescence, primary screen (AID 1114); settings: small-molecule microarray, higher = more signal;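 also: probe is biotin-labelled aShh protein from a stem cell growth factor screen; measures binding of labelled protein to compounds printed on the slide; score merges feature fluorescence at 667 nm with signal-to-noise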
[18] = probe aNog binding to arrayed compounds – biochemical, biotinylated probe, 635/667 nm fluorescence, primary screen (AID 1115); settings: small-molecule microarray, higher = more signal;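 also: probe is biotinylated aNog protein used at 0.15 µg/mL for 1 h at 4 C; z-score combines 667 nm fluorescence of each spot with its signal to noise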
[19] = molecular target: Torsin-1A-interacting protein 1 (Homo sapiens) (UniProt Q5JTV8); experiment: compound microarray binding of lysate hLAP1 – cell lysate, small-molecule microarray, COS7 lysate, 635/667 nm fluorescence, primary screen (AID 1116); settings: 635 nm fluorescence, higher = more signal
[20] = molecular target: Alpha-bungarotoxin (Bungarus multicinctus) (UniProt P60615); experiment: compounds binding labelled alpha-BTX control protein – biochemical, small-molecule microarray, Alexa647 label, 635/667 nm fluorescence, artefact control for SMM control protein annotation, profiling panel (AID 1117); settings: alpha-BTX-A647 binding fluorescence, higher = more signal
Sequence of Alpha-bungarotoxin (Bungarus multicinctus) (P60615 whole entry, looked up): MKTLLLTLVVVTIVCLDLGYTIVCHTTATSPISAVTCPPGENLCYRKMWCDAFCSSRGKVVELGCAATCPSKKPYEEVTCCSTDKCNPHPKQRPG

Sequence of Torsin-1A-interacting protein 1 (Homo sapiens) (Q5JTV8 whole entry, looked up): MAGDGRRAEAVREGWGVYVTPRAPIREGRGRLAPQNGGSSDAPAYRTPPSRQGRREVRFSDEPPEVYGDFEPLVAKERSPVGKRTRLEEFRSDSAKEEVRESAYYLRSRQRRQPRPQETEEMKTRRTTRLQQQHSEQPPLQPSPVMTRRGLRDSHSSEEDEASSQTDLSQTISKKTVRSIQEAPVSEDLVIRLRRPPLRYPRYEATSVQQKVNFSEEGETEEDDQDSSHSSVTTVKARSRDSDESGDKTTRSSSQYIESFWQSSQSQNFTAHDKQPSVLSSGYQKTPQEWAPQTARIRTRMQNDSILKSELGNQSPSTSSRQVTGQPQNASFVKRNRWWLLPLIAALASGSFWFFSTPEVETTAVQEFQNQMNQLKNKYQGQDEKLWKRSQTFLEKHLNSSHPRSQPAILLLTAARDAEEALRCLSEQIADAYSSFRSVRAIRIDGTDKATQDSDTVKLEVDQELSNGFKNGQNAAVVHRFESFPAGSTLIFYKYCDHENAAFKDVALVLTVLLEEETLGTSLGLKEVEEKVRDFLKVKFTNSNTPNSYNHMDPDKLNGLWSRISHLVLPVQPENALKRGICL
Sequence of Left-right determination factor 2 (Homo sapiens) (O00292 whole entry, looked up): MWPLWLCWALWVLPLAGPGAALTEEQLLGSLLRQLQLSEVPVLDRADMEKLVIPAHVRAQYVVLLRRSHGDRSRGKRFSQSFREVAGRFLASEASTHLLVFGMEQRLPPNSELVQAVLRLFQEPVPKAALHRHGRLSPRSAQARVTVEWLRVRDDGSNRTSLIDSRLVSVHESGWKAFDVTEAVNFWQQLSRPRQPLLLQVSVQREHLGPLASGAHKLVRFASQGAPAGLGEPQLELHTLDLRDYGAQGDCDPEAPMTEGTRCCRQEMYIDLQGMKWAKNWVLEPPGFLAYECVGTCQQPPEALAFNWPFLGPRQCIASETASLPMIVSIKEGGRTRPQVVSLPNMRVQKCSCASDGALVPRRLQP
Sequence of Follistatin-related protein 3 (Homo sapiens) (O95633 whole entry, looked up): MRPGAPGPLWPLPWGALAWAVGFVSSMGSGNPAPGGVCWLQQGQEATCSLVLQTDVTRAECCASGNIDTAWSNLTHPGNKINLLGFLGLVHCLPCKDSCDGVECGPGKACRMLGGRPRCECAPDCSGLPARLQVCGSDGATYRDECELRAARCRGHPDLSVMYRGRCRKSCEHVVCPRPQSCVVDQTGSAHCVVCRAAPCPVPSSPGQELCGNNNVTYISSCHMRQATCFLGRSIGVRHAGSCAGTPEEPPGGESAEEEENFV
Sequence of Fibroblast growth factor 10 (Homo sapiens) (O15520 whole entry, looked up): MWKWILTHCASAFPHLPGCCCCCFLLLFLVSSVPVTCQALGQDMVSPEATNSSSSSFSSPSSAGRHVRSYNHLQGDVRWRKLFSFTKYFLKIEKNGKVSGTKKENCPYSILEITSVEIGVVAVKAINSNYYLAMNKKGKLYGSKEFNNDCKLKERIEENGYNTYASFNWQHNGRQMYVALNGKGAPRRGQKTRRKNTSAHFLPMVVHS
Sequence of Dickkopf-related protein 1 (Homo sapiens) (O94907 whole entry, looked up): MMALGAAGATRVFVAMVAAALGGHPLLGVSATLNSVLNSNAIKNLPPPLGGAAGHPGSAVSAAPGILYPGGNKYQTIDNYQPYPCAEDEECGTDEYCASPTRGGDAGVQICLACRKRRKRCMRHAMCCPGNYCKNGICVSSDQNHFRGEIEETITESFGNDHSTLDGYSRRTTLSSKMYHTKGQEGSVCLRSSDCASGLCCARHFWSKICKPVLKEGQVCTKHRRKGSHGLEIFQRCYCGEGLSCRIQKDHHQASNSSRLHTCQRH
Sequence of Epidermal growth factor receptor (Homo sapiens) (P00533 whole entry, looked up): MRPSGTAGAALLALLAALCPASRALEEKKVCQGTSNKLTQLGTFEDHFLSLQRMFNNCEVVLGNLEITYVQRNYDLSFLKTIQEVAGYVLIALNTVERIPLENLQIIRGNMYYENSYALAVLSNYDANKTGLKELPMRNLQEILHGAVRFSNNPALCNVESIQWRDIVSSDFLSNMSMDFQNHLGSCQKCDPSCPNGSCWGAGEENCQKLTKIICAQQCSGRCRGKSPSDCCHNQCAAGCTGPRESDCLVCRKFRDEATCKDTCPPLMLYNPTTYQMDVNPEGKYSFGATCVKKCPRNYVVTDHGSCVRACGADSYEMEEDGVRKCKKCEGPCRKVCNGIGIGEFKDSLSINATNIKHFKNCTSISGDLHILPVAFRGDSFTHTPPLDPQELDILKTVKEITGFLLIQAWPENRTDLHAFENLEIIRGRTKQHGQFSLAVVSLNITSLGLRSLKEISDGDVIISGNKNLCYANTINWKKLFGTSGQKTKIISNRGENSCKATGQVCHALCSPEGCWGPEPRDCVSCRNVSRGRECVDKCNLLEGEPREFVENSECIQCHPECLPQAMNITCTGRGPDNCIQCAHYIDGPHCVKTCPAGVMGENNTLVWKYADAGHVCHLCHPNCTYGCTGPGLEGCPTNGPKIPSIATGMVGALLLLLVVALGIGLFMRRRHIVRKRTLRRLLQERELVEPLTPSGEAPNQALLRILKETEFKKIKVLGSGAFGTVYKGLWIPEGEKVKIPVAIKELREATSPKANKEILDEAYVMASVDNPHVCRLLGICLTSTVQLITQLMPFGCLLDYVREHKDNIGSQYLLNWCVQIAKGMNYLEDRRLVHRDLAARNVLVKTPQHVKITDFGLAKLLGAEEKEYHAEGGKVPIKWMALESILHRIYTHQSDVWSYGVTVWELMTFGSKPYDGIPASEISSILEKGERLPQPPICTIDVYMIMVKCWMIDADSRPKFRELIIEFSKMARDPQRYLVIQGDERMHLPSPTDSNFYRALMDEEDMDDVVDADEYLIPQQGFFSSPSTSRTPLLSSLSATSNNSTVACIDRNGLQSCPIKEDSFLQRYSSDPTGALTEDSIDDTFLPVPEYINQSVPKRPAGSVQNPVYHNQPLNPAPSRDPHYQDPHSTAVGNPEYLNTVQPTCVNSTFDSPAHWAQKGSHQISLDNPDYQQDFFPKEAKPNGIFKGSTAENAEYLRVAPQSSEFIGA

SMILES	composite z-score [1]	composite z-score [2]	composite z-score [3]	z-score [4]	composite z-score [5]	composite z-score [6]	composite z-score [7]	composite z-score [8]	composite z-score [9]	composite z-score [10]	composite z-score [11]	z-score [12]	composite z-score [13]	composite z-score [14]	composite z-score [15]	composite z-score [16]	composite z-score [17]	composite z-score [18]	composite z-score [19]	composite z-score [20]
CN1C(=O)C2C=CC(C(O)C(c3ccccc3)c3ccccc3)N(NC(=O)OC(C)(C)C)C2C1=O (stereo not given)	1.46	1.21	1.22	1.71 (inactive)	1.03	1.12	0.341	1.24	0.452	-0.109	1.32	-0.527	-0.0483	2.75	1.09	0.306	0.915	2.09	2.59	2.04
O=C1[C@H]2[C@H]3[C@H](O)[C@H](O)CC(=NOC[C@@H](O)COCc4ccco4)[C@H]3CC[C@H]2C(=O)N1C1CCCCC1	0.508	-0.565	-1.6	-1.13 (inactive)	0.0351	1.16	0.623	0.499	0.942	1.31	-0.417	-0.353	1.05	-1.04	-1.77	-0.104	-0.138	-0.402	-0.324	-0.32
CC(=O)OC[C@H]1O[C@H](CCON=C(C)CCN2CCc3nc(-c4ccccc4)c(-c4ccccc4)cc3C2)C=C[C@@H]1OC(C)=O	0.323	-0.154	0.101	0.82 (inactive)	-0.422	0.102	0.392	0.189	0.222	1.16	1.26	-1.58	0.0439	-0.205	-0.174	-0.0748	-0.0425	-0.273	0.624	1.57
CN1C(=O)C2C(C1=O)C1C=C(CCCO)C2C(c2ccc(CN3CCCC3)cc2)N1C (stereo not given)	-0.583	-0.32	-0.268	-0.451 (inactive)	-0.684	-0.0315	-0.576	-0.186	0.142	0.523	-0.0161	-0.259	0.175	-0.573	-0.0923	-0.148	-0.273	0.171	0.0993	0.0035
COC(=O)[C@]1(CO)N=C(c2ccc(OCCCO)cc2)O[C@@H]1c1ccccc1N=[N+]=[N-]	0.428	0.341	0.194	-0.121 (inactive)	1.36	0.521	0.384	0.393	0.356	0.653	0.812	0.411	0.274	-0.323	-0.629	0.0189	-0.226	-0.215	1.6	-0.0978
C#CCCCON=C1C[C@@H](O)[C@@H](O)[C@@H]2[C@@H]3C(=O)N(Cc4ccccc4)C(=O)[C@@H]3CC[C@H]12	1.43	-0.369	-0.417	-0.658 (inactive)	0.388	0.147	1.03	0.29	0.525	0.269	0.154	-1.08	0.451	-0.0441	-0.273	-0.154	-0.138	-0.0245	0.28	0.234
CCN1C(=O)[C@H]2[C@H]3[C@H](O)[C@H](O)CC(=NOCC=C(C)CCC=C(C)C)[C@H]3CC[C@H]2C1=O	0.908	-0.338	-1.31	0.886 (inactive)	1.13	1.17	1.18	1.43	1.74	1.1	0.614	-0.504	1.01	-1.01	-2.13	-0.0704	-0.0626	0.161	0.507	-0.476
CN(C)CCCNC(=O)[C@@H]1c2ccccc2C(=O)N(Cc2cc(F)cc(C(F)(F)F)c2)[C@H]1c1ccc(CO)cc1	1.75	-0.132	0.17	-1 (inactive)	0.159	0.922	0.368	-1.1	0.0959	-0.217	0.7	-0.734	0.643	0.509	0.0028	-0.103	-0.0904	1.39	0.886	-0.0234
COc1ccc(COC(=O)NN=C2C[C@@H](O)[C@@H](O)[C@@H]3[C@@H]4C(=O)N(c5ccc(F)cc5F)C(=O)[C@@H]4CC[C@@H]23)cc1	0.911	0.262	1.18	0.3 (inactive)	-0.665	-1.53	-0.076	-0.267	-0.69	0.532	-0.0514	-0.76	-0.151	0.0539	-0.325	-0.096	-0.221	0.041	0.599	0.626
O=C1[C@H]2[C@H]3[C@H](O)[C@H](O)CC(=NO[C@@H]4O[C@H](CO)[C@@H](O)[C@H](O)[C@H]4O)[C@H]3CC[C@H]2C(=O)N1Cc1ccccc1	0.366	-0.223	-0.752	-0.741 (inactive)	0.437	0.656	0.426	0.0042	-0.566	-1.42	0.386	0.322	0.652	-0.058	-0.534	0.0044	-0.209	0.124	0.135	0.784
CC(C)NC(=O)[C@@]1(C)c2ccccc2C(=O)N(Cc2cc(F)cc(C(F)(F)F)c2)[C@H]1c1ccc(CO)cc1	0.442	0.574	0.384	-0.0501 (inactive)	1.27	0.917	0.655	0.57	-0.12	0.858	1.3	0.0589	-0.0164	0.304	0.418	-0.0165	-0.121	-0.347	0.363	1.16
